Laboratory results reported in PubChem BioAssay (NCI).
Compounds without any hit were thinned out: in the full panel of roughly 83,000, 20% have a hit.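 Method: cells in 96-well plates; compound added at one concentration; 48 h incubation; percent growth measured; values under 10 scored active.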 Activity calls are given as the source filed them.

Columns and labels:
Experiment in all cases: NCI-60 one-dose screen, 48 h (100 = growth as untreated, 0 = no growth, -100 = all killed)
Conditions in all cases: 10 µM unless noted
DU-145 prostate = tested on: DU-145 prostate
K-562 leukemia = tested on: K-562 leukemia
MALME-3M melanoma = tested on: MALME-3M melanoma
MDA-MB-231 breast = tested on: MDA-MB-231 breast
RXF 393 renal = tested on: RXF 393 renal
SF-268 CNS = tested on: SF-268 CNS
SF-539 CNS = tested on: SF-539 CNS
UACC-257 melanoma = tested on: UACC-257 melanoma
M14 melanoma = tested on: M14 melanoma
HCT-15 colon = tested on: HCT-15 colon
HT29 colon = tested on: HT29 colon
SNB-75 CNS = tested on: SNB-75 CNS
SNB-19 CNS = tested on: SNB-19 CNS
U251 CNS = tested on: U251 CNS
PC-3 prostate = tested on: PC-3 prostate
SK-MEL-5 melanoma = tested on: SK-MEL-5 melanoma
UACC-62 melanoma = tested on: UACC-62 melanoma
LOX IMVI melanoma = tested on: LOX IMVI melanoma
SK-MEL-28 melanoma = tested on: SK-MEL-28 melanoma

Measured: growth

O=C(NCC(c1ccsc1)N1CCCCCC1)c1ccc(C(F)(F)F)cc1 (configuration not stated)
inactive: DU-145 prostate 105% | K-562 leukemia 83.7% | MALME-3M melanoma 98.5% | MDA-MB-231 breast 85.1% | RXF 393 renal 85.7% | SF-268 CNS 98.3% | SF-539 CNS 108% | UACC-257 melanoma 108% | M14 melanoma 93% | HCT-15 colon 100% | HT29 colon 82% | SNB-75 CNS 87.6% | SNB-19 CNS 87.9% | U251 CNS 90.7% | PC-3 prostate 88.5% | SK-MEL-5 melanoma 94.9% | UACC-62 melanoma 99.1% | LOX IMVI melanoma 78.9% | SK-MEL-28 melanoma 110%

O=C(NNC(=S)Nc1ccccc1)c1ccc(Nc2ncnc3c2cnn3-c2cccc(Br)c2)cc1
inactive: DU-145 prostate 107% | K-562 leukemia 112% | MALME-3M melanoma 101% | MDA-MB-231 breast 110% | RXF 393 renal 99.6% | SF-268 CNS 95.4% | SF-539 CNS 98.5% | UACC-257 melanoma 114% | M14 melanoma 100% | HCT-15 colon 110% | HT29 colon 105% | SNB-75 CNS 80% | SNB-19 CNS 101% | U251 CNS 114% | PC-3 prostate 93.5% | SK-MEL-5 melanoma 100% | UACC-62 melanoma 94.6% | LOX IMVI melanoma 97.3% | SK-MEL-28 melanoma 110%

Fc1[nH]nc2ccc([C@@H]3Nc4ccc5[nH]ncc5c4[C@H]4C5CCC(C5)[C@@H]34)cc12 (some centres not stated)
inactive: DU-145 prostate 15.1% | K-562 leukemia 15.1% | MALME-3M melanoma 48.5% | MDA-MB-231 breast 46.2% | SF-268 CNS 57.5% | UACC-257 melanoma 82.2% | M14 melanoma 21.2% | HCT-15 colon 34.5% | SNB-19 CNS 36.6% | U251 CNS 25.8% | PC-3 prostate 27.8% | SK-MEL-5 melanoma 25.7% | UACC-62 melanoma 27.5% | LOX IMVI melanoma 48.3% | SK-MEL-28 melanoma 54.8%
active: RXF 393 renal -6.05% | SF-539 CNS -15.9% | HT29 colon 8.7% | SNB-75 CNS -14.8%

C/C(=C\C(=N\N=C(N)N)c1ccc(Cl)cc1)c1ccc(Cl)cc1
active: DU-145 prostate -91.4% | K-562 leukemia -51.7% | MALME-3M melanoma -64.6% | MDA-MB-231 breast -73.1% | RXF 393 renal -95.8% | SF-268 CNS -89.2% | SF-539 CNS -73.7% | UACC-257 melanoma -72.5% | M14 melanoma -79.7% | HCT-15 colon -69.5% | HT29 colon -70.1% | SNB-75 CNS -82.9% | SNB-19 CNS -79.8% | U251 CNS -93% | PC-3 prostate -80% | SK-MEL-5 melanoma -98.7% | UACC-62 melanoma -87.3% | LOX IMVI melanoma -59.1% | SK-MEL-28 melanoma -81%

COc1cc(NCCCCC(C)N)c2nccc(C)c2c1 (configuration not stated)
inactive: DU-145 prostate 111% | K-562 leukemia 80.4% | MALME-3M melanoma 98% | MDA-MB-231 breast 62.9% | RXF 393 renal 89.8% | SF-268 CNS 100% | SF-539 CNS 83.9% | UACC-257 melanoma 107% | M14 melanoma 95.4% | HCT-15 colon 93.9% | HT29 colon 76.3% | SNB-75 CNS 72% | SNB-19 CNS 94.6% | U251 CNS 93% | PC-3 prostate 66% | SK-MEL-5 melanoma 87.7% | UACC-62 melanoma 91.1% | LOX IMVI melanoma 92.7% | SK-MEL-28 melanoma 99.3%

Nc1nc2ccc([C@@H]3Nc4ccc5[nH]ncc5c4[C@H]4[C@H]5CCC(C5)[C@H]43)cc2s1
inactive: K-562 leukemia 19.4% | MDA-MB-231 breast 47.2% | SF-268 CNS 48.4% | UACC-257 melanoma 29.3% | M14 melanoma 17.7% | HCT-15 colon 29.7% | SNB-19 CNS 30.8% | U251 CNS 23.8% | SK-MEL-5 melanoma 24.4% | LOX IMVI melanoma 40.7% | SK-MEL-28 melanoma 23.8%
active: DU-145 prostate 9.96% | MALME-3M melanoma -55.7% | RXF 393 renal -4.16% | SF-539 CNS 0.597% | HT29 colon 5.7% | SNB-75 CNS -24.8% | PC-3 prostate 6.63% | UACC-62 melanoma -88.6%

Cc1cc(C)cc(Nc2cc(C)nc3nc(C(F)(F)F)nn23)c1
inactive: DU-145 prostate 38.1% | K-562 leukemia 20.2% | MALME-3M melanoma 45.5% | MDA-MB-231 breast 50.1% | RXF 393 renal 52.1% | SF-268 CNS 28.7% | UACC-257 melanoma 30.7% | M14 melanoma 24% | HCT-15 colon 30.4% | HT29 colon 41.5% | SNB-75 CNS 61.6% | SNB-19 CNS 45.7% | U251 CNS 31.5% | PC-3 prostate 57.1% | SK-MEL-5 melanoma 32.1% | LOX IMVI melanoma 24.1% | SK-MEL-28 melanoma 50.8%
active: SF-539 CNS 4.14% | UACC-62 melanoma -33.8%

CCC1CCc2nc3sc(C(=O)Nc4cccc(F)c4)c(N)c3cc2C1 (configuration not stated)
inactive: DU-145 prostate 60% | K-562 leukemia 28.6% | MALME-3M melanoma 34.8% | MDA-MB-231 breast 78.3% | RXF 393 renal 65.8% | SF-268 CNS 68.2% | SF-539 CNS 58.8% | UACC-257 melanoma 49.5% | M14 melanoma 47.5% | HCT-15 colon 31.7% | HT29 colon 33.5% | SNB-75 CNS 51.7% | SNB-19 CNS 76.9% | U251 CNS 56.3% | PC-3 prostate 63.6% | SK-MEL-5 melanoma 41.9% | UACC-62 melanoma 39.5% | LOX IMVI melanoma 61.3% | SK-MEL-28 melanoma 59.7%
